Source: PubChem BioAssay (NCATS)
Results filed as inconclusive are left out. Some of the results follow. Activity calls are given as the source filed them. Unless noted, calls come from the whole dose curve; as a rule, active = well fitted curve in the direction sought with a large enough effect; inconclusive = small, poorly fitted or top-dose-only effect, or another doubt; inactive = no such curve, though single readings can be large; an effect the other way counts as inactive or inconclusive.

Experiments:
[1] = target: DNA polymerase iota (Homo sapiens) (UniProt Q9UNA4); test: qHTS for Inhibitors of Polymerase Iota: Confirmatory Assay for Cherry-picked Compounds (AID 720496); settings: Pol iota primer extension, TAMRA/BHQ fluorescence; note: potency is the fitted concentration of half-maximal effect
DNA polymerase iota (Homo sapiens), sequence (Q9UNA4 whole entry, looked up): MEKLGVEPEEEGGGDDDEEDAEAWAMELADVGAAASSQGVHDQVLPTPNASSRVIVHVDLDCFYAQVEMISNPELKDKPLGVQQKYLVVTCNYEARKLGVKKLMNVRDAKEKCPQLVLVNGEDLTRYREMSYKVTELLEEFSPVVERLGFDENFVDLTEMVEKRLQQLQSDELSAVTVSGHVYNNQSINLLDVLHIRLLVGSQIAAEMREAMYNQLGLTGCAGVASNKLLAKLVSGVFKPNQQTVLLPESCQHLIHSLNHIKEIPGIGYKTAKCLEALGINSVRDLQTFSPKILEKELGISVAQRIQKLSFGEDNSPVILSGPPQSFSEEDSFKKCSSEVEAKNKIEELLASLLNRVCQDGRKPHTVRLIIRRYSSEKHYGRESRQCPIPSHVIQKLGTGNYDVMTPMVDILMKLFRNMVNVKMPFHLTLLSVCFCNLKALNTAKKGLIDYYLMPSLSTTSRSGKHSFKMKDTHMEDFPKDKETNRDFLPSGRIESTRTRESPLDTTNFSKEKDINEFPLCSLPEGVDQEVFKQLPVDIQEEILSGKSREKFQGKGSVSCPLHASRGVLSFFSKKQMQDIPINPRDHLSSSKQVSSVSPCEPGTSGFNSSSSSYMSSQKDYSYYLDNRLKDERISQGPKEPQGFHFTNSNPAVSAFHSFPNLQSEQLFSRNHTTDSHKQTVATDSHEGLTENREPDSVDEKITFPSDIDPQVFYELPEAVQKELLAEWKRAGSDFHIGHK
How it was run: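 Human Pol iota (10 nM) was preincubated 15 min at room temperature with compound, then started with 50 nM TAMRA/BHQ-2 quenched primer-template substrate. Fluorescence (ex 525/em 598 nm) was read at 0 and 10 min.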

[2] = target: Flap endonuclease 1 (Homo sapiens) (UniProt P39748); test: qHTS Assay for the Inhibitors of FEN1: Confirmatory Assay for Cherry-picked Compounds (AID 720498); settings: FEN1 flap cleavage, TAMRA/BHQ2 fluorogenic DNA substrate; note: potency is the fitted concentration of half-maximal effect; nearly all actives have a fitted effect of over 60% in size
Flap endonuclease 1 (Homo sapiens), sequence (P39748 whole entry, looked up): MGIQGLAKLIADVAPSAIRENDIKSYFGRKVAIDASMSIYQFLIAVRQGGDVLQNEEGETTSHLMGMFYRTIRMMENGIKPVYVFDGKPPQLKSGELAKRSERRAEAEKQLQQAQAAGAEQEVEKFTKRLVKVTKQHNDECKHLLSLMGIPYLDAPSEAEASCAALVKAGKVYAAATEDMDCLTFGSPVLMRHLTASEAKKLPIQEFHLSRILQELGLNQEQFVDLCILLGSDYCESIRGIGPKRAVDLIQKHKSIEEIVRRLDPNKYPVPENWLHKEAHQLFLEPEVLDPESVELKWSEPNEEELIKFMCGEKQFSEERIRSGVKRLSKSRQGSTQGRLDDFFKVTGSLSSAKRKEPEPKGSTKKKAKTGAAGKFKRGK
How it was run: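 FEN1 at 10 nM was preincubated with compound for 15 min at room temperature, then 50 nM (final) double-flap DNA substrate was added. TAMRA fluorescence released from the BHQ-2-quenched flap was read at 0 and 15 min (ex 525/em 598 nm).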

[3] = target: DNA polymerase eta (Homo sapiens) (UniProt Q9Y253); test: qHTS for Inhibitors of Polymerase Eta: Confirmatory Assay for Cherry-picked Compounds (AID 720502); settings: Pol eta primer extension, TAMRA/BHQ fluorescence, 10 min; note: potency is the fitted concentration of half-maximal effect
DNA polymerase eta (Homo sapiens), sequence (Q9Y253 whole entry, looked up): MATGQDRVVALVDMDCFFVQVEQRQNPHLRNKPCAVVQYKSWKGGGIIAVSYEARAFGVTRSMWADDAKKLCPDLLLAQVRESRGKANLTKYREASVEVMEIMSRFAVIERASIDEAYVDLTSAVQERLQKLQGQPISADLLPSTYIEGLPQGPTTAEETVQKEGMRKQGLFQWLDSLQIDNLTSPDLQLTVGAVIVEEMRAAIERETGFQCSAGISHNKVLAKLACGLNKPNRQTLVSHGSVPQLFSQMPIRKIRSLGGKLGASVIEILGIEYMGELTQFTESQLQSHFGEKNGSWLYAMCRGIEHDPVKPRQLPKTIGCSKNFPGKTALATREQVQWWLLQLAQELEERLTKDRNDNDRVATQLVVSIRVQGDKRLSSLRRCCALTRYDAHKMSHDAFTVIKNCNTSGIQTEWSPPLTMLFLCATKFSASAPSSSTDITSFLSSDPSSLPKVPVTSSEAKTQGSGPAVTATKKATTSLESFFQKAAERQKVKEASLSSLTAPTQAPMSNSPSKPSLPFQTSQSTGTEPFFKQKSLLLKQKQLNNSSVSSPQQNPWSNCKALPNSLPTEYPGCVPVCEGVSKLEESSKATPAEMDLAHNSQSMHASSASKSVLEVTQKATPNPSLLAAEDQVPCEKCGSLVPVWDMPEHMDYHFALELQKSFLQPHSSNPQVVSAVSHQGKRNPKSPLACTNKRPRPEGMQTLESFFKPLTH
How it was run: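 Enzyme at 10 nM is mixed with pin-transferred compound and left 15 min at room temperature. Substrate (50 nM final) is then added, and plates are read at 0 min and after 10 min.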

[4] = target: Bifunctional 3'-5' exonuclease/ATP-dependent helicase WRN (Homo sapiens) (UniProt Q14191); test: qHTS for Inhibitors of WRN Helicase: Confirmatory Assay for Cherry-picked Compounds. (AID 720497); settings: WRN helicase DNA unwinding, fluorescence kinetic; series mostly up to 57.1 µM; note: nearly all actives have a fitted effect of over 65% in size
Bifunctional 3'-5' exonuclease/ATP-dependent helicase WRN (Homo sapiens), sequence (Q14191 whole entry, looked up): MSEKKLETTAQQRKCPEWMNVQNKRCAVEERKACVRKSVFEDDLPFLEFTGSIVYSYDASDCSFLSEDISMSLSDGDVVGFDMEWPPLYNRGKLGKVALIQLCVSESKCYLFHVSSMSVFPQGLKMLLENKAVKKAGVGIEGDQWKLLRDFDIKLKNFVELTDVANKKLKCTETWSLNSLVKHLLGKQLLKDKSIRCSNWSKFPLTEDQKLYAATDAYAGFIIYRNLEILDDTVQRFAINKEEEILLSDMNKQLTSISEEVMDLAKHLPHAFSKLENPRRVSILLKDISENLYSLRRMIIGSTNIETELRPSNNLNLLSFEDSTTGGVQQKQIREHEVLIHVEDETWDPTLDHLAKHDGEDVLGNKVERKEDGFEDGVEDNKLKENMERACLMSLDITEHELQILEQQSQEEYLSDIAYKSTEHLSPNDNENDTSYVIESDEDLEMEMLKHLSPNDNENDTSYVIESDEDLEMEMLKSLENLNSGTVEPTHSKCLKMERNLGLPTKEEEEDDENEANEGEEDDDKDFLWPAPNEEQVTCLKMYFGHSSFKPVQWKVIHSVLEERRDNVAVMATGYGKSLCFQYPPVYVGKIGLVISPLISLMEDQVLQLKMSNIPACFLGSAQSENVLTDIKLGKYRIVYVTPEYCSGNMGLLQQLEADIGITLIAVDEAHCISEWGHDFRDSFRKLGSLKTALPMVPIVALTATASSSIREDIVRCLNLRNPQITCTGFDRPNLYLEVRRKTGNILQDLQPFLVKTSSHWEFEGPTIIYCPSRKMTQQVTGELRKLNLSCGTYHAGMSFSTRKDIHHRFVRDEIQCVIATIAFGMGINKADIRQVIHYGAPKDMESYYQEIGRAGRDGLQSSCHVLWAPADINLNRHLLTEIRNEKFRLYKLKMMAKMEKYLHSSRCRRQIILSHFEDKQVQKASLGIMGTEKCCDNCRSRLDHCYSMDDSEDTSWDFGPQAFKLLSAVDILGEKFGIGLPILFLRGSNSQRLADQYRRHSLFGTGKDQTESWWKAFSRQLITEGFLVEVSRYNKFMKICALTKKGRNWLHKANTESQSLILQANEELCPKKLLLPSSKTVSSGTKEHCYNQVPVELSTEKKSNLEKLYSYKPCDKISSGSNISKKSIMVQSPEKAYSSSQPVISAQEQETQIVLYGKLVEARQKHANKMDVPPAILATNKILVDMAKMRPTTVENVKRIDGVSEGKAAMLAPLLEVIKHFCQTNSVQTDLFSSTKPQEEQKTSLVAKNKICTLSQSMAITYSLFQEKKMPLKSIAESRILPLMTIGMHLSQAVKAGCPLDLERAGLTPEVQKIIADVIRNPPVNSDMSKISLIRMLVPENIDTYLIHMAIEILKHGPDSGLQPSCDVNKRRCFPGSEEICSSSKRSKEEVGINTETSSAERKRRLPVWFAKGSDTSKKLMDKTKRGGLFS
How it was run: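 Confirmatory retest of cherry-picked hits in 1536-well format. Enzyme (20 nM final) sat with compound for 15 min at room temperature before forked duplex substrate (100 nM) and ATP (2 mM) were added, and unwinding was followed kinetically by red fluorescence.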

[5] = qHTS for Inhibitors of WRN Helicase: Thiazole Orange DNA Binding Counterscreen (AID 720499); settings: thiazole orange DNA binding displacement, fluorescence; series mostly up to 57.1 µM;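 note: drop in dye fluorescence marks compound binding to DNA; % is set by controls: 0 for no effect and ±100 for the full control effect; nearly all actives have a fitted effect of over 60% in size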
How it was run: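 Fluorescence at 530 nm (excitation 480 nm) is measured after compounds incubate 15 min at room temperature with unlabeled DNA (50 nM) bound to thiazole orange (100 nM). Decreased signal indicates nonspecific DNA binding.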

[6] = qHTS Assay for Identifying Gametocytocidal Compounds (AID 743244);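 note: % is set by controls: 0 for no effect and ±100 for the full control effect; actives lower the fluorescent signal which means gametocytes are killed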; settings: P. falciparum 3D7 stage III-V gametocytes, alamarBlue, 72 h; stronger effect = lower value
How it was run: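 Compounds are pinned into medium, gametocytes (stage III–V, 3D7, 20,000 cells/well) added, and plates held 72 h at 37 °C in 5% CO2. AlamarBlue follows for 24 h before fluorescence reading.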

[7] = qHTS profiling for inhibitors of Plasmodium falciparum (3D7) proliferation (AID 743322; call rule not given here;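 note: infected erythrocytes exposed to compound for 72 h before lysis; 100% = DMSO vehicle wells and 0% = 0.29 µM artemisinin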); settings: P. falciparum 3D7 proliferation; at 28.7 µM (top of the series)
How it was run: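 Erythrocytes infected with P. falciparum (0.3% parasitemia, 2.5% hematocrit) incubated with compounds 72 h at 37 C, 5% CO2. Lysis with saponin/Triton buffer containing SYBR Green I, overnight at room temperature in the dark; DNA fluorescence (485/535 nm) normalised to 0.29 uM artemisinin and DMSO.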

[8] = qHTS profiling for inhibitors of Plasmodium falciparum (DD2) proliferation (AID 743323; call rule not given here); settings: lower = more inhibition; at 28.7 µM (top of the series)
How it was run: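 P. falciparum Dd2-infected erythrocytes (0.3% parasitemia, 2.5% hematocrit) exposed 72 h at 37 C, 5% CO2. Lysis with SYBR Green, overnight at room temperature, fluorescence 485/535 nm; normalized to 0.29 uM artemisinin and DMSO.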

[9] = qHTS profiling for inhibitors of Plasmodium falciparum (HB3) proliferation (AID 743324); settings: Plasmodium falciparum HB3 blood-stage proliferation; at 28.7 µM (top of the series);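 note: 100% = DMSO vehicle wells and 0% = artemisinin-treated control wells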
How it was run: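 P. falciparum HB3 grown in erythrocytes (0.3% parasitemia, 2.5% hematocrit final) with compound for 72 h at 37 C, 5% CO2. Parasite DNA detected by SYBR Green after saponin/triton lysis overnight; normalized to 0.29 uM artemisinin and DMSO.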

Question: Which Potency [1] does the source give for `COc1ccc2[nH]c3c(C)c4cc[n+](C)cc4c(C)c3c2c1` here?
Answer: 2.99 µM (active)

Question: What about the Potency [2] of the same molecule?
Answer: 1.35 µM (active)

Question: And the Potency [3]?
Answer: 9.53 µM (active)

Question: With `CCN(CC)c1ccc2cc(C(N)=O)/c(=N\NC(=O)c3ccncc3)oc2c1` as the molecule, how does the Potency [2] read?
Answer: 33.8 µM (active)

Question: For `O=C1COc2c1ccc(O)c2O`, which Potency [1] is on record?
Answer: 33.6 µM (active)

Question: What about the Potency [3] of the same molecule?
Answer: 9.53 µM (active)

Question: With `c1ccc2cc3c(NCCN4CCOCC4)ccnc3cc2c1` as the molecule, how does the Potency [2] read?
Answer: 37.9 µM (active)

Question: For `CC1CCN(c2ccc(S(=O)(=O)Nc3cc(C(=O)O)cc(C(=O)O)c3)cc2[N+](=O)[O-])CC1`, which Potency [3] is on record?
Answer: 60.1 µM (active)

Question: Which Potency [4] does the source give for `COC(=O)/C=C\C(=O)Nc1cccc([N+](=O)[O-])c1` here?
Answer: inactive

Question: What about the Potency [5] of the same molecule?
Answer: inactive

Question: For `O=C1NN(c2ccccc2)C(=O)/C1=C/c1ccc(-c2cccc(C(=O)O)c2)o1`, which Potency [3] is on record?
Answer: 30.1 µM (active)

Question: What does the source list for `CC1=NN(c2ccc(Cl)c(C(=O)O)c2)C(=O)/C1=C/c1ccc(-c2ccccc2[N+](=O)[O-])o1`?
Answer: Potency [5]: inactive; Potency [3]: 75.7 µM (active)

Question: Which max response [6] does the source give for `CC[C@]1(O)CC2CN(CCc3c([nH]c4ccccc34)[C@@](C(=O)OC)(c3cc4c(cc3OC)N(C)[C@H]3[C@@](O)(C(N)=O)[C@H](O)[C@]5(CC)C=CCN6CC[C@]43[C@@H]65)C2)C1` (some centres not stated) here?
Answer: -7.92% (inactive)

Question: For `C=C1C(=C/C=C2\CCC[C@]3(C)[C@@H]([C@H](C)CCCC(C)C)CC[C@@H]23)C[C@@H](O)C[C@@H]1O`, which max response [6] is on record?
Answer: -2.16% (inactive)

Question: Which Potency [3] does the source give for `C=C(C)C(=O)O[C@H]1C/C(C)=C\C(=O)/C=C(\C)[C@H](O)[C@@H]2OC(=O)C(=C)[C@@H]21` here?
Answer: 75.7 µM (active)

Question: With `O=C1C(=O)c2ccccc2C(O)=C1C1CCCCC1` as the molecule, how does the remaining parasite growth % (stronger effect = lower value) [7] read?
Answer: 3.7%

Question: What about the activity, percent of control [8] of the same molecule?
Answer: 4.15%

Question: What about the remaining proliferation (% of control), lower = more inhibition [9] of the same molecule?
Answer: 3.28%

Question: For `O=C([C@H](Cc1ccc(O[S+](=O)([O-])c2cccc3cnccc23)cc1)N[S+](=O)([O-])c1cccnc1)N1CCN(c2ccccc2)CC1`, which remaining parasite growth % (stronger effect = lower value) [7] is on record?
Answer: -1.25%

Question: What about the activity, percent of control [8] of the same molecule?
Answer: 0.979%

Question: And the remaining proliferation (% of control), lower = more inhibition [9]?
Answer: -0.812%

Question: For `O=C1CCC(C2=C(O)c3ccccc3C(=O)C2=O)CC1`, which remaining parasite growth % (stronger effect = lower value) [7] is on record?
Answer: 7.05%

Question: What about the activity, percent of control [8] of the same molecule?
Answer: 6.83%

Question: And the remaining proliferation (% of control), lower = more inhibition [9]?
Answer: 5.38%

Question: For `Cc1oc2c(C)c3oc(=O)c(CC(=O)N[C@@H](CC(C)C)C(=O)N[C@@H](Cc4ccccc4)C(=O)O)c(C)c3cc2c1C`, which Potency [3] is on record?
Answer: 47.8 µM (active)

Question: With `COc1ccccc1C(=O)N/C(=C/c1ccco1)C(=O)Nc1ccc(C(=O)O)cc1` as the molecule, how does the Potency [3] read?
Answer: 53.6 µM (active)

Question: For `N[C@H]1CN(c2c(F)cc3c(=O)c(C(=O)O)cn(C4C[C@H]4F)c3c2Cl)CC12CC2` (some centres not stated), which max response [6] is on record?
Answer: -6.9% (inactive)

Question: For `CC(C)(C)OC(=O)N[C@@H](Cc1ccc(O[S+](=O)([O-])c2ccccn2)cc1)C(=O)N1CCN(c2ccccc2)CC1`, which remaining parasite growth % (stronger effect = lower value) [7] is on record?
Answer: 5.22%

Question: What about the activity, percent of control [8] of the same molecule?
Answer: 11.4%

Question: And the remaining proliferation (% of control), lower = more inhibition [9]?
Answer: 2.38%

Question: With `O=C([C@H](Cc1ccc(O[S+](=O)([O-])c2ccccn2)cc1)N[S+](=O)([O-])c1cccnc1)N1CCN(c2ccccc2)CC1` as the molecule, how does the remaining parasite growth % (stronger effect = lower value) [7] read?
Answer: 17.8%

Question: And the activity, percent of control [8]?
Answer: 17.9%

Question: What about the remaining proliferation (% of control), lower = more inhibition [9] of the same molecule?
Answer: 2.38%

Question: Which Potency [3] does the source give for `O=C1Nc2ccc([N+](=O)[O-])cc2C1=Nc1cccc(CO)c1` here?
Answer: 75.7 µM (active)

Question: With `Cc1ccc(NC(=O)c2cc(-c3ccc(C)o3)nc3ccccc23)nc1` as the molecule, how does the Potency [3] read?
Answer: 75.7 µM (active)

Question: What does the source list for `O=C([C@@H](Cc1ccc(O[S+](=O)([O-])c2ccccn2)cc1)N[S+](=O)([O-])c1cccc2cccnc12)N1CCN(c2ccccc2)CC1`?
Answer: remaining parasite growth % (stronger effect = lower value) [7]: -0.32%; activity, percent of control [8]: 1.5%; remaining proliferation (% of control), lower = more inhibition [9]: 0.71%

Question: Which remaining parasite growth % (stronger effect = lower value) [7] does the source give for `N[C@@H](Cc1ccc(OS(=O)(=O)c2ccccn2)cc1)C(=O)N1CCN(c2ccccc2)CC1` here?
Answer: 98.8%

Question: And the activity, percent of control [8]?
Answer: 43.6%

Question: And the remaining proliferation (% of control), lower = more inhibition [9]?
Answer: 67%

Question: Which remaining parasite growth % (stronger effect = lower value) [7] does the source give for `CS(=O)(=O)c1ccc(-c2cnc(N)c(-c3ccc(C(F)(F)F)nc3)c2)cc1` here?
Answer: 2.16%

Question: What about the activity, percent of control [8] of the same molecule?
Answer: 8.27%

Question: And the remaining proliferation (% of control), lower = more inhibition [9]?
Answer: 4.13%

Question: Which max response [6] does the source give for `O=C(O)[C@H]1/C(=C/CO)O[C@@H]2CC(=O)N21` here?
Answer: 8.98% (inactive)

Question: Which Potency [3] does the source give for `Cc1cc(C)cc(C(=O)NC2C(=O)N3C(C(=O)O)=C(CSc4nnc(C)s4)CSC23)c1` (configuration not stated) here?
Answer: 26.9 µM (active)

Question: With `C/C=C/C1=C(C(=O)O)N2C(=O)[C@@H](NC(=O)[C@H](N)c3ccc(O)cc3)[C@H]2SC1` as the molecule, how does the max response [6] read?
Answer: 9.08% (inactive)

Question: Which results are given for `O=C(OCc1ccccc1)N1CCN(C(=O)[C@H](Cc2ccc(O[S+](=O)([O-])c3cccc4cnccc34)cc2)N[S+](=O)([O-])c2cccc3cnccc23)CC1`?
Answer: remaining parasite growth % (stronger effect = lower value) [7]: -0.959%; activity, percent of control [8]: 0.261%; remaining proliferation (% of control), lower = more inhibition [9]: -0.068%

Question: For `CC(C)(C)OC(=O)N[C@@H](Cc1ccc(O[S+](=O)([O-])c2cccc3cccnc23)cc1)C(=O)N1CCN(c2ccccc2)CC1`, which remaining parasite growth % (stronger effect = lower value) [7] is on record?
Answer: -0.907%

Question: What about the activity, percent of control [8] of the same molecule?
Answer: -0.148%

Question: What about the remaining proliferation (% of control), lower = more inhibition [9] of the same molecule?
Answer: -0.0202%

Question: For `O=C([C@H](Cc1ccc(OS(=O)(=O)c2cccc3cnccc23)cc1)NS(=O)(=O)c1cccc2cnccc12)N1CCN(c2ccccc2)CC1`, which remaining parasite growth % (stronger effect = lower value) [7] is on record?
Answer: -0.827%

Question: And the activity, percent of control [8]?
Answer: 1.24%

Question: And the remaining proliferation (% of control), lower = more inhibition [9]?
Answer: 0.712%

Question: For `NC(=O)CSc1nnc(NC(=O)c2ccc(Br)o2)s1`, which Potency [3] is on record?
Answer: 26.9 µM (active)

Question: With `O=C([C@H](Cc1ccc(O[S+](=O)([O-])c2cccnc2)cc1)N[S+](=O)([O-])c1ccccn1)N1CCN(c2ccccc2)CC1` as the molecule, how does the remaining parasite growth % (stronger effect = lower value) [7] read?
Answer: 6.76%

Question: What about the activity, percent of control [8] of the same molecule?
Answer: 12.3%

Question: And the remaining proliferation (% of control), lower = more inhibition [9]?
Answer: 2.47%

Question: With `O=C(Nc1ccc(S(=O)(=O)Nc2nccs2)cc1)c1cc(-c2ccncc2)nc2ccccc12` as the molecule, how does the Potency [3] read?
Answer: 67.5 µM (active)
